Screening results deposited in PubChem by National Center for Advancing Translational Sciences (NCATS).
TRHR agonist = activates the human TRH receptor; P34981; TRHR cells, calcium flux fluo-8, FDSS agonist mode; activation, % at 2 µM; hit rate 0.18% among 360,000; AID 493084; also: 0% is about no effect
Target sequence (P34981 whole entry, looked up): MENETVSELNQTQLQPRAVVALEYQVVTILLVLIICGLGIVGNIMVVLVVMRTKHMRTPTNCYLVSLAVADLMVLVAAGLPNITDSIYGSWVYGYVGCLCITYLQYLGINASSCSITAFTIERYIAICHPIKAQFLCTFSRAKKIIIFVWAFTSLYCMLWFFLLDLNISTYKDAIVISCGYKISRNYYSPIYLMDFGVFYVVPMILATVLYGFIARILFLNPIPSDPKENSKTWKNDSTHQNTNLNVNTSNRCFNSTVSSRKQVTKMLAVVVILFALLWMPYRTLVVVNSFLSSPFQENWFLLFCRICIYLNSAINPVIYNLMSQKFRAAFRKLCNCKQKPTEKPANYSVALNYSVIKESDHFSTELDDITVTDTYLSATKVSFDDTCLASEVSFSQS
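Steps: seed TRHR cells overnight; add fluo-8 no-wash Ca dye, RT 30 min–1.5 h; record 10 s baseline; pin-transfer compounds; monitor fluorescence 1 cycle/s for the agonist window. Calcium increases flag candidate agonists.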
TRHR PAM = allosteric enhancers of human TRH receptor. TRHR cells, fluo-8 calcium fluorescence, EC20 TRH enhancement. enhancement, % at 2 µM. hit rate 0.66% among 360,000. AID 493056; in the data active = enhancement above about 30%; also: 0% is about no effect
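TRHR-expressing cells loaded with fluo-8 calcium dye were read kinetically (ex 480/em 530) during compound addition, then stimulated with an EC20 of TRH (10 nM final). Enhancement of the Gq-mediated intracellular calcium response was scored.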
D1 antag = human D1 dopamine receptor antagonism. P21728. HEK293 TREx D1 cells, calcium flux, dopamine EC80; stronger effect = lower value. activity change, negative = inhibition, % at 10 µM. hit rate 3.2% among 360,000; in the data active = activity change below about -30%; also: % is scaled to controls: 0 for no effect and ±100 for the full control effect
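Cells carrying a force-coupled, tetracycline-inducible human D1 receptor report calcium flux. Each well gets a 10 s baseline, compound with 180 s monitoring, then an EC80 dopamine stimulus with a second 180 s kinetic read.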
D1 potentiator = human D1 dopamine receptor positive modulation | P21728 | HEK293 TREx D1 cells, calcium flux, dopamine EC20 potentiation | potentiation, % at 10 µM | hit rate 0.036% among 360,000; in the data active = potentiation above about 30%; also: 0% is about no effect
D1 ag = activates the human D1 dopamine receptor | hit rate 1% among 360,000 | activation, % at 2 µM | HEK293 T-REx D1 cells, calcium flux, agonist mode | P21728; also: 0% is about no effect
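Inducible HEK293 T-REx D1 cells, force-coupled to calcium signalling, were plated at 4000 cells/well with tetracycline and held overnight at 30 C. After no-wash calcium dye loading, compound-evoked calcium rise over 180 s flagged agonists.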
The depositor's hits bear a star; / = no result given. Most compounds without a hit are left out; they make up all but 4.7% or so of the library. Rule as the data show it, unless noted: active = activation above about 30%; inactive = the rest.

SMILES | TRHR agonist | TRHR PAM | D1 antag | D1 potentiator | D1 ag
COc1ccc(OC)c(NC(=O)Nc2ccc3c(c2)CCC3)c1 | -1 | -3 | -49* | -6 | 1
CC(=O)c1cccc(NC(=O)c2ccc3nc(C(C)C)oc3c2)c1 | 1 | 2 | 13 | 0 | 2
CC(C)(C)n1nnnc1C(c1cccnc1)N(Cc1ccccc1)Cc1ccco1 (configuration not stated) | -1 | 10 | -10 | -4 | 3
Cc1cc(CNC(=O)COc2ccccc2)c2ccccc2n1 | 0 | -5 | -35* | 3 | 14
COc1ccc(-n2c3c(c(=O)[nH]c2=O)C(NC(=O)c2ccccc2Cl)(C(F)(F)F)C(=O)N3)cc1 (configuration not stated) | 0 | -1 | 6 | -3 | 1
COc1cccc(NC(CNS(=O)(=O)c2ccc(C)cc2)c2ccccc2)c1 (configuration not stated) | -1 | 8 | -7 | -2 | 2
Cc1ccccc1OCC(=O)Nc1ccc(N2CCN(C)CC2)c(Cl)c1 | 2 | 3 | -71* | / | 35*
CCc1cc(C(=O)Nc2c(C)nn(Cc3ccc(C)cc3)c2C)no1 | -2 | 3 | -9 | 2 | -1
COc1cc(OC)cc(-c2c(-c3cccs3)c3cc(Br)ccc3n2C)c1 | 0 | -2 | / | -6 | -1
COC1=C/C(=C/c2c(N)n3nc(-c4ccc(C)cc4)sc3nc2=O)C=CC1=O | 5 | 0 | 14 | -3 | 7
Cc1ccc(S(=O)(=O)NCCC(=O)N2CCCCCC2)cc1 | 0 | 15 | -36* | -14 | 4
NC(=S)N/N=C/c1ncc(C(F)(F)F)cc1Cl | 11 | 10 | 3 | -2 | 31*
O=C(CSc1ccc(Cl)cc1)c1ccco1 | 0 | 36* | -11 | -7 | 5
Cc1ccc(/C=C/C(=O)OCC(=O)Nc2ccccc2Sc2ccccc2)cc1 | 2 | -14 | -11 | -3 | 32*
C#CCOCCOCCOCCNc1nc(N2CCN(C(=O)CCCCCCCCCCNC(=O)[C@@H](CCC(=O)O)n3cc(CCCCCN)nn3)CC2)nc(N2CCN(C(=O)CCCCCCCCCCNC(=O)[C@@H](CCC(=O)O)n3cc(CCCCCN)nn3)CC2)n1 | 0 | -10 | -32* | -6 | 10
CCc1ccccc1Nc1nn2c(=O)c3ccc(C(=O)NC4CCC(C)CC4)cc3nc2s1 (configuration not stated) | 1 | 9 | -1 | -2 | 5
COc1ccc(NC(=O)c2cc3c(=O)n(C)c4ccccc4c3s2)cc1Cl | -1 | 26 | -68* | 4 | 1
COc1cc(CCC(=O)NCc2ccc3c(c2)CCN3C(=O)c2cccc(C)c2)cc(OC)c1OC | -1 | 3 | -19 | -2 | 0
CCC(C)NC(=O)CSc1nc2ccccc2c(=O)n1Cc1ccc(OC)cc1 (configuration not stated) | -1 | 32* | -5 | -4 | 6
CCC(NC(=O)c1cc(COc2ccc(OC)cc2Cl)on1)c1ccncc1 (configuration not stated) | 1 | 4 | -26 | -2 | 25
Cc1ccc(S(=O)(=O)Nc2cccc3c2CCCC3)cc1 | -1 | 15 | -32* | -2 | 6
O=C(Nc1cccnc1)c1ccc(F)cc1 | 0 | -2 | -2 | -3 | 0
CCN(CC)S(=O)(=O)c1ccc(C(=O)N2CCN(CCN3C(=O)c4cccc5cccc(c45)C3=O)CC2)cc1 | -1 | 19 | 5 | 3 | 2
CCOCCn1c(=NC(=O)c2ccc3c(c2)OCCO3)sc2cc(OCC)ccc21 | 0 | -2 | -31* | -4 | 0
O=C1/C(=C/c2cccc(F)c2)Oc2cc(O)ccc21 | 21 | 0 | -36* | -5 | 34*
SMILES | TRHR agonist | TRHR PAM | D1 antag | D1 potentiator | D1 ag
Cc1ccc(Cl)cc1-n1ncc2c(NCc3ccc(F)cc3)ncnc21 | 17 | -4 | -61* | 3 | 77*
O=C(CN1CCCC1)N1c2ccccc2Sc2ccc(C(F)(F)F)cc21 | 1 | -2 | 11 | -2 | 1
CCOC(=O)c1oc2cc(OC(C)=O)ccc2c(=O)c1-c1ccc(OC)c(OC)c1 | 0 | 5 | -1 | 0 | 2
Cc1ccc(NC(=O)CC2SC(=NCC3CCCO3)NC2=O)cc1Cl (configuration not stated) | 0 | -7 | -1 | -10 | -1
COc1ccccc1N1CCN(CC(O)COCCOc2ccc(Br)cc2)CC1 (configuration not stated) | 0 | -10 | -63* | -18 | 16
CCOc1ccc(S(=O)(=O)n2cnc(C)c2)cc1 | -2 | 1 | -44* | -6 | 7
NS(=O)(=O)c1cc(C(=O)NC2CCSc3ccccc32)ccc1Cl (configuration not stated) | 0 | 3 | -15 | -5 | 1
O=C1c2ccccc2C(=O)N1Cc1ccco1 | 0 | -4 | -10 | -3 | 0
Cc1ccc(OCc2nc(C#N)c(NCCCn3ccnc3)o2)cc1 | 0 | -3 | -10 | -6 | -1
FC(F)c1nc2ccccc2[nH]1 | 0 | 3 | 18 | -2 | -1
CN=c1scc(-c2ccc(OC)cc2)n1/N=C(\C)c1cccnc1 | -1 | -6 | -55* | -8 | 12
CCCN(CCC)CC(O)Cn1cc(/C=C/C(=O)c2ccc(Br)cc2)c2ccccc21 (configuration not stated) | 5 | 1 | -13 | -3 | 33*
Cn1cc(C(=O)NCCc2ccc(Cl)cc2)c(=O)c2cc(S(=O)(=O)N3CCOCC3)ccc21 | 1 | -2 | -1 | 0 | 0
COc1ccc(S(=O)(=O)Nc2ccccc2C(=O)Nc2nc(-c3ccc(F)cc3)cs2)cc1OC | 2 | -5 | -22 | -5 | 13
COc1ccc(C2N(C(C)=O)CCCN2S(=O)(=O)c2ccc(C)cc2)cc1 (configuration not stated) | 0 | -1 | 1 | -7 | 0
CCN(CC)S(=O)(=O)c1ccc(NC(=O)c2nn(C)c3c2CSc2ccccc2-3)cc1 | 0 | 5 | -15 | -2 | 0
S=c1[nH]nc(-c2ccncc2)n1/N=C/c1cn(-c2ccccc2)nc1-c1ccccc1 | 0 | 30* | -6 | 0 | 5
COc1cccc2cc(C(C)=O)c(=O)oc12 | 1 | 7 | -23 | -1 | 1
CCCCCCn1c(O)c(/C=C2\C=NN=C2c2ccccc2)sc1=S | -1 | 33* | 11 | 0 | 3
O=C(CSc1nc2ccccc2c(=O)n1NC(=O)Cc1ccccc1)NCc1ccccc1 | 0 | -4 | -32* | -9 | 6
O=C(O)Cn1c(SCCOc2ccccc2)nc2ccccc21 | 0 | -3 | -20 | -5 | 4
O=c1[nH]cnc2sc3c(c12)CCC3 | 0 | 33* | 13 | -4 | 2
CC1=C(c2ccc(F)cc2)S(=O)(=O)N=C1N1CCC(C(=O)NCCc2cccc(C)c2)CC1 | 0 | -5 | 5 | -6 | 1
CC(C)(C)CC(C)(C)NC(=O)Nc1cccc([N+](=O)[O-])c1 | 0 | -9 | -41* | -8 | 18
COc1cccc(-c2cc(C(=O)Nc3c(C)nn(Cc4ccccc4Cl)c3C)no2)c1 | 0 | 6 | 1 | -1 | 9
